# Most compounds without a hit are left out; they make up all but 9.8% or so of the library.
# HTT cytoprotect: protects HTT-Q103 PC12 cells, measured by ATP; PC12 HTT-Q103 induced, cytoprotection, ATP luminescence, 40 h; Potency, µM (series often up to 56.4 µM), actives largely listed as activators; 230,000 tested, 0.14% active; AID 1471; further: nearly all actives have a fitted effect of over 45% in size
#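 PC12 cells stably carrying ecdysone-inducible Htt exon 1 (Q103)–GFP were induced with 100 nM tebufenozide (final) alongside library compounds in a dose series. Cytoprotection was scored as retained ATP by ATPlite luminescence.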
# HPGD block: inhibitors of human 15-hydroxyprostaglandin dehydrogenase (HPGD); 150,000 tested, 4.3% active; AID 894; purified HPGD, NADH fluorescence kinetic, PGE2 substrate; Potency, µM, usual class: inhibitors; active means well fitted inhibition curve with a large enough effect, not every such curve was filed as active; inconclusive means small, poorly fitted or top-dose-only effect, or another doubt; inactive means no such curve, though single readings can be large or run the other way
# Target sequence (P15428 whole entry, looked up): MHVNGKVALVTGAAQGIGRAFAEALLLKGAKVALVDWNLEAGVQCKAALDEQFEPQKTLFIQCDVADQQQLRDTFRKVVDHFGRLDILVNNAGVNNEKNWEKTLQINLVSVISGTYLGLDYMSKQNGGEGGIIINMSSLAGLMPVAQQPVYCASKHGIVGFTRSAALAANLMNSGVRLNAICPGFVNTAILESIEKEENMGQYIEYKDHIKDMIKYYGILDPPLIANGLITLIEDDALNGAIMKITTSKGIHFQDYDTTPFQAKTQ
#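 NADH formation kinetics: reaction with 30 uM PGE2 and 1 mM NAD+ (final), 20 nM enzyme, Tris-HCl pH 8 with Tween 20, after 15 min compound preincubation at room temperature. Fluorescence change, last versus first of five reads.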
# CBFb RUNX1 block: inhibitors of human CBF-beta and RUNX1 interaction. Q01196+Q13951. AlphaScreen CBFb-His/RUNX1-biotin binding, biochemical. Potency, µM (top dose mostly 59.8 µM), usual class: inhibitors. 230,000 tested, under 10 active. AID 1477
#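 Compounds were screened at multiple concentrations against a preformed CBF-beta(His)/RUNX1(biotin) complex (30 nM of each) for 15 min at room temperature, followed by 90 min with nickel and streptavidin beads and AlphaScreen reading.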
# HTT aggregate: inhibitors of mutant huntingtin aggregate formation in PC12 cells. PC12 HttQ103-GFP aggregates, Acumen cytometry, 40 h. Potency, µM (doses to about 46.1 µM), hits mostly inhibitors. AID 1688. 220,000 tested, 1.1% active; further: nearly all actives have a fitted effect of over 60% in size
#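 Inducible Q103 Huntingtin exon 1–GFP PC12 line, 1500 cells/well in phenol red free DMEM with 5% equine and 5% calf serum. Tebufenozide 100 nM induced expression; compounds titrated; aggregates quantified by cytometry.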
# JMJD2E inh: JMJD2E (human) inhibition; B2RXH2; JMJD2E catalytic domain, FDH-coupled NADH fluorescence (FDH is formaldehyde dehydrogenase); Potency, µM (titrated, usually from 57.1 µM), most hits filed as inhibitors; 230,000 tested, 1.6% active; active means well fitted inhibition curve with a large enough effect, not every such curve was filed as active; inconclusive means small, poorly fitted or top-dose-only effect, or another doubt; inactive means no such curve, though single readings can be large or run the other way; further: nearly all actives have a fitted effect of over 50% in size
# ALDH1A1 block: blocks purified human ALDH1A1 activity | Purified ALDH1A1, NADH fluorescence, propionaldehyde substrate | 220,000 tested, 7.3% active | P00352 | Potency, µM (titrated, usually from 75.3 µM), actives largely listed as inhibitors; active means well fitted inhibition curve with a large enough effect, not every such curve was filed as active; inconclusive means small, poorly fitted or top-dose-only effect, or another doubt; inactive means no such curve, though single readings can be large or run the other way
# A number is an active result; – = inactive; ? = inconclusive; · = no result given; [ ] = dose if it differs, or a comment. Unless noted, the call rests on the fitted dose curve; in most records, active means well fitted curve in the direction sought with a large enough effect; inconclusive means small, poorly fitted or top-dose-only effect, or another doubt; inactive means no such curve, though single readings can be large; an effect the other way counts as inactive or inconclusive.
SMILES,HTT cytoprotect,HPGD block,CBFb RUNX1 block,HTT aggregate,JMJD2E inh,ALDH1A1 block
COc1ccc(/C=C2/C(=O)ON=C2c2ccccc2)cc1OC,–,10µM,–,–,–,22.4µM
CCOC(=O)Cn1c(=O)oc2cc(S(=O)(=O)Nc3ccc(N(CC)CC)cc3C)ccc21,–,28µM,–,?,–,?
O=C(CN1CCN(S(=O)(=O)c2ccc(Br)cc2)CC1)N/N=C/c1ccc(Cl)c([N+](=O)[O-])c1,–[10 µM],–,–,–,–,20µM
Cc1cc(C(=O)N2CCN(c3ccc(C(F)(F)F)cn3)CC2)c(C)o1,–[10 µM],·,–,–[9.22 µM],?,–
O=C(CSc1n[nH]c(=O)[nH]c1=O)N/N=C/c1ccccc1O,·,–,–,–,14µM,–
Cc1nn(-c2c(Cl)cc(Cl)cc2Cl)c(=O)c2ccccc12,–[10 µM],13µM,–,–,–,–
O=C(CCS(=O)(=O)c1ccc(Cl)cc1)Nc1ccc(N2CCOCC2)cc1,–[10 µM],·,–,–[9.22 µM],–,?
O=C(O)C[C@@H](C(=O)O)c1ccccc1[N+](=O)[O-],–[10 µM],–,·,·,·,–[13.5 µM]
COC(=O)c1ccccc1OCC(=O)N1CCN(c2ccc(F)cc2)CC1,–,–,–,–,–,–
Cc1ccc(CSc2ncn(-c3ccccc3)n2)cc1,–,20µM,–,–,–,16µM
O=C(NCC(c1cccnc1)N1CCOCC1)Nc1ccccc1 (stereo not drawn),–,–,–,–,–,–
Cc1nn(CC(=O)c2ccc(Cl)s2)c(C)c1[N+](=O)[O-],–,·,–,–,–,–
CC(C)CCN(CCC(C)C)C(CO)(CO)CO,–[10 µM],·,–,–[9.22 µM],–,28µM
CC(C)(C)C(=O)CC1(O)C(=O)N(Cc2ccc(Cl)cc2)c2ccccc21 (stereo not drawn),–,–,–,–,–,?
CN(C)c1ccnc(Oc2ccccc2)c1C#N,–,?,–,–,–,?
Cc1cc2nc3c(=O)n(CCc4ccccc4)c(=O)[nH]c3nc2cc1N,–[10 µM],·,–,–[9.22 µM],31.6µM,·
Cc1ccc(C2NC(=S)NC3=C2C(=O)CC(C)(C)C3)cc1 (stereo not drawn),–[10 µM],–,–,–,–,0.79µM
COc1ccccc1OCC(=O)NC1CCCCCC1,–,10µM,–,–,–,?
CCC1CCCCN1C(=S)Nc1cccc(S(=O)(=O)N(C)C)c1 (stereo not drawn),–,·,–,–,–,–
CN(C)c1ccc(-c2nc(Nc3ccncc3)c3ccccc3n2)cc1,–,?,·,·,?,–
CC(C)N(CC(=O)Nc1ccc(Cl)cc1C(F)(F)F)C(=O)CCl,–,·,–,14µM,–,1.8µM
CC(=O)Nc1ccc2nc(-c3ccc(Br)o3)[nH]c2c1,–[0.074 µM],–,–,–,–,32µM
COCCn1c(SCCCc2ccccc2)nc2c1c(=O)[nH]c(=O)n2C,–,·,–,–,–,20µM
Cc1ccc2c(c1C)NC(=O)C21N2CCCC2C(C(=O)c2ccc3ccccc3c2)C12C(=O)Nc1ccccc12 (stereo not drawn),–[10 µM],·,–,–[9.22 µM],–,·
O=C(COc1ccc(Cl)cc1)N1CCN(c2ccc([N+](=O)[O-])c(N3CCCCC3)c2)CC1,–[10 µM],–,?,–,–,2.5µM
SMILES,HTT cytoprotect,HPGD block,CBFb RUNX1 block,HTT aggregate,JMJD2E inh,ALDH1A1 block
COc1cc(CC(=O)OCC(=O)Nc2ccc([N+](=O)[O-])cc2)cc(OC)c1OC,–,·,–,–,–,–
COc1nc(NC23CC4CC(CC(C4)C2)C3)nc(OC)n1,–,–,–,–,–,25.1µM
CN(C)c1ccc(NC(N)=S)cc1,–[10 µM],–,–,–,–,12µM
CCn1c(CSc2nc3ccccc3s2)nnc1SCC(=O)c1ccc(Cl)cc1,–,–,–,–,–,–
O=C(c1ccc(N2CCCC2=O)cc1)N1CCN(c2ccccc2)CC1,–,–,–,–,–,–
COc1ccc(C2=NOC(C(=O)Nc3cccnc3Cl)C2)cc1 (stereo not drawn),–,·,–,–,–,–
CC1(C)CC(=O)C2=C(C1)OC(N)=C(C#N)C2c1ccccc1 (stereo not drawn),–,–,–,–,–,14µM
CC12CN3CC(C)(CN(C1)C31C(=O)N(Cc3ccccc3)c3ccccc31)C2=O (stereo not drawn),–,–,–,–,–,7.9µM
CNCCCOc1ccc(Cl)cc1C(C)(C)C,–,·,–,–[9.22 µM],?,?
